# How the values were obtained:
# Assay in all cases: DAPPL (digital affinity profiling via proximity ligation, sequencing); 10 mM Tris-HCl pH 7.5, 50 mM NaCl, 1 mM DTT, 4% glycerol, room temperature, 30 min; GST-TFs on glutathione beads, 16-mer random dsDNA library, 0.1% formaldehyde crosslink after washing; high values mean tight binding
# FLI1 = biological target: T1, FLI1 (Homo sapiens, UniProt Q01543 1-452); conditions: protein: recombinant; tags: N-terminal GST; dsDNA, one strand shown
# T1 sequence: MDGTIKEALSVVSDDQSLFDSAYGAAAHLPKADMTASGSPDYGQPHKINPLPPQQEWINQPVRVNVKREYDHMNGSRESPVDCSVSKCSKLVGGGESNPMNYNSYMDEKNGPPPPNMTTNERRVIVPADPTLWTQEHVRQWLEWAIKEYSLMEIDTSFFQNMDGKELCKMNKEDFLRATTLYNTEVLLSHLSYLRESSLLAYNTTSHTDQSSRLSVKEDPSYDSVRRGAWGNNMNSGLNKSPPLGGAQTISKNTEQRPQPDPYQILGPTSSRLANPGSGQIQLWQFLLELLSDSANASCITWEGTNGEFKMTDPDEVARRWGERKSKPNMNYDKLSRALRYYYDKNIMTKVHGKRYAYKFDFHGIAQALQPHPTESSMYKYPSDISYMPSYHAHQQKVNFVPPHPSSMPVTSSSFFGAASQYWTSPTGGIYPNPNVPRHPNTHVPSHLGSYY
# Method in brief: (§1)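 Pools were built from human transcription factors expressed in yeast as GST fusions, captured on glutathione beads and DNA-barcoded, along with a tag-only sample. Incubation with 200 nmole of a 16-mer random double-stranded DNA library lasted 30 min at room temperature in Tris/NaCl/DTT/glycerol buffer, and was followed by washing, 0.1% formaldehyde crosslinking, proximity ligation, PCR amplification and Illumina NextSeq500 sequencing. Binding signal is the quotient of each hexamer's read frequency for a factor and its frequency for the tag-only sample.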
# ELK1 = biological target: T2, ELK1 (Homo sapiens, UniProt P19419 1-428); conditions: protein: recombinant; tags: N-terminal GST; dsDNA, one strand shown
# T2 sequence: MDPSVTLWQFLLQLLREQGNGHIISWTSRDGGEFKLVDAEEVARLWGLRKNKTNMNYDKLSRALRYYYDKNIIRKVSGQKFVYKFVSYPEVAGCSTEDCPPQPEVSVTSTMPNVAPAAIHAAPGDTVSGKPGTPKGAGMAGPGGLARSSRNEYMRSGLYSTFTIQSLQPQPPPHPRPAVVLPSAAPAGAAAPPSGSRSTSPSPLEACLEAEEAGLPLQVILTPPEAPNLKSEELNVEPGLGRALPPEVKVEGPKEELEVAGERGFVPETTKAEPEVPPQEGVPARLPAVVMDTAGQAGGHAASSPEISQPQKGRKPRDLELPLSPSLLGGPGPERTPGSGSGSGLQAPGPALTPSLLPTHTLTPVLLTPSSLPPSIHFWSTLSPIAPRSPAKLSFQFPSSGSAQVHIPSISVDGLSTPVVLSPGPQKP
# Method in brief: as §1
# GABPA = biological target: T3, GABPA (Homo sapiens, UniProt Q06546 1-454); conditions: protein: recombinant; tags: N-terminal GST; dsDNA, one strand shown
# T3 sequence: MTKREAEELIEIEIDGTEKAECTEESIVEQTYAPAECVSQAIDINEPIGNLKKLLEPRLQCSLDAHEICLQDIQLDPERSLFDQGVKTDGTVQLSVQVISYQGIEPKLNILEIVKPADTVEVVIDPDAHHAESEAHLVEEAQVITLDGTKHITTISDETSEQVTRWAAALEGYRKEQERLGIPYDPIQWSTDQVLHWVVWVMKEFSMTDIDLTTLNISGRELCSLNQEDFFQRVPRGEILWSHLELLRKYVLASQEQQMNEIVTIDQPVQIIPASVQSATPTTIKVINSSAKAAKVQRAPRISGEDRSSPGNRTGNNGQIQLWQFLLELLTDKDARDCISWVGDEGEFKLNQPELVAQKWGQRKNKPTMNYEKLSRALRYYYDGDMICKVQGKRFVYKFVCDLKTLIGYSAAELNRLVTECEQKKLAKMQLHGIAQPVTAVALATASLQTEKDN
# Method in brief: as §1
# ERG = biological target: T4, ERG (Homo sapiens, UniProt P11308 1-479); conditions: protein: recombinant; tags: N-terminal GST; dsDNA, one strand shown
# T4 sequence: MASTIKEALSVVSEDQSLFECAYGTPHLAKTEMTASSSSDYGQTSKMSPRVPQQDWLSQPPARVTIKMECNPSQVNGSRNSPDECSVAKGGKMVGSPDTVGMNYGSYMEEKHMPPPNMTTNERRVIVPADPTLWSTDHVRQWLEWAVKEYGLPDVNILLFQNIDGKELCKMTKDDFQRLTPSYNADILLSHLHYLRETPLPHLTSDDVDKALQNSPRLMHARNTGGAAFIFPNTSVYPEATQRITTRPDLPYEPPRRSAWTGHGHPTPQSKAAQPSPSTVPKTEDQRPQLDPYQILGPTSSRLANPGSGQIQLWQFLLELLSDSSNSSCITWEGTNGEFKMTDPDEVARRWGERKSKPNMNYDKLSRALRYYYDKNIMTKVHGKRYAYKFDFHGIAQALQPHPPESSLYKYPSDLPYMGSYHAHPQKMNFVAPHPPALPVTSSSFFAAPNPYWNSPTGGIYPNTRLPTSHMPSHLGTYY
# Method in brief: as §1
# ELF1 = ELF1 (Homo sapiens, UniProt P32519 1-619); conditions: protein: recombinant; tags: N-terminal GST; dsDNA, one strand shown
# Method in brief: as §1
# EHF = biological target: T5, EHF (Homo sapiens, UniProt Q9NZC4 1-300); conditions: protein: recombinant; tags: N-terminal GST; dsDNA, one strand shown
# T5 sequence: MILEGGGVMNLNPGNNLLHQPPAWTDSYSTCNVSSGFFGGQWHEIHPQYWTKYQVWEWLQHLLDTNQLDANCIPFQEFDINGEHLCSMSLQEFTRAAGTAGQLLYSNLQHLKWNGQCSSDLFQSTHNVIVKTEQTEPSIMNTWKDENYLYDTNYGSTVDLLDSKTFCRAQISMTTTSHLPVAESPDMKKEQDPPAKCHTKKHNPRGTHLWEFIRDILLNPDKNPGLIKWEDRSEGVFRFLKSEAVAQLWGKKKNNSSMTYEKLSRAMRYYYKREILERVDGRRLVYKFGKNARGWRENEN
# Method in brief: as §1
# SPI1 = SPI1 (Homo sapiens, UniProt P17947 1-270); conditions: protein: recombinant; tags: N-terminal GST; dsDNA, one strand shown
# Method in brief: as §1
# SPIB = SPIB (Homo sapiens, UniProt Q01892 1-262); conditions: protein: recombinant; tags: N-terminal GST; dsDNA, one strand shown
# Method in brief: as §1
# ELK3 = biological target: T6, ELK3 (Homo sapiens, UniProt P41970 1-407); conditions: protein: recombinant; tags: N-terminal GST; dsDNA, one strand shown
# T6 sequence: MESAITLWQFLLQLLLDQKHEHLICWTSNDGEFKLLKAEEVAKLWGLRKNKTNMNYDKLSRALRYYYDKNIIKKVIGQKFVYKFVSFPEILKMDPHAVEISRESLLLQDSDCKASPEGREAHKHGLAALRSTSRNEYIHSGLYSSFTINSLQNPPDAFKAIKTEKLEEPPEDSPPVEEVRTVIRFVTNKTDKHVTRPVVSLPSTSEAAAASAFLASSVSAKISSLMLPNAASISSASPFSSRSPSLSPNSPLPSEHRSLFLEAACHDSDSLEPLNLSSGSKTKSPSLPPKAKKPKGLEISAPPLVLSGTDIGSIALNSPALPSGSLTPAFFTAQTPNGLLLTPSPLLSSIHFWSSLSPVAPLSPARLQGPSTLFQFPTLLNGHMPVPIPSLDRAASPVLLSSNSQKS
# Method in brief: as §1
# FEV = biological target: T7, FEV (Homo sapiens, UniProt Q99581 1-238); conditions: protein: recombinant; tags: N-terminal GST; dsDNA, one strand shown
# T7 sequence: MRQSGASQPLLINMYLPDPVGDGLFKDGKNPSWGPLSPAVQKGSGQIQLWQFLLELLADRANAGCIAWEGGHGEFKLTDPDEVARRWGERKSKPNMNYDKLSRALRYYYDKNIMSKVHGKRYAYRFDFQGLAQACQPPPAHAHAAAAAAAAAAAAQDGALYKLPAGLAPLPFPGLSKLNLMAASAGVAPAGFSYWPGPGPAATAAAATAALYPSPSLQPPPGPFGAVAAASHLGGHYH
# Method in brief: as §1
# ETV5 = ETV5 (Homo sapiens, UniProt P41161 1-510); conditions: protein: recombinant; tags: N-terminal GST; dsDNA, one strand shown
# Method in brief: as §1
# HSF1 = HSF1 (Homo sapiens, UniProt Q00613 1-529); conditions: protein: recombinant; tags: N-terminal GST; chain copies: 3; dsDNA, one strand shown
# Method in brief: as §1
# SPIC = biological target: T8, SPIC (Homo sapiens, UniProt Q8N5J4 1-248); conditions: protein: recombinant; tags: N-terminal GST; dsDNA, one strand shown
# T8 sequence: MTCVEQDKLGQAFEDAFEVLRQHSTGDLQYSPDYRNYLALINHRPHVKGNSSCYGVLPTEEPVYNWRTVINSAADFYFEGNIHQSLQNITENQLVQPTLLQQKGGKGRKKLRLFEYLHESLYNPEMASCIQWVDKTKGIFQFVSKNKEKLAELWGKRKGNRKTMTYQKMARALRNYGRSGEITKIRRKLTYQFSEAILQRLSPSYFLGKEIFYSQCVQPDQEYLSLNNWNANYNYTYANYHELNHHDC
# Method in brief: as §1
# ELF4 = ELF4 (Homo sapiens, UniProt Q99607 1-663); conditions: protein: recombinant; tags: N-terminal GST; dsDNA, one strand shown
# Method in brief: as §1
# ELK4 = biological target: T9, ELK4 (Homo sapiens, UniProt P28324-2 1-405); conditions: protein: recombinant; tags: N-terminal GST; dsDNA, one strand shown
# T9 sequence: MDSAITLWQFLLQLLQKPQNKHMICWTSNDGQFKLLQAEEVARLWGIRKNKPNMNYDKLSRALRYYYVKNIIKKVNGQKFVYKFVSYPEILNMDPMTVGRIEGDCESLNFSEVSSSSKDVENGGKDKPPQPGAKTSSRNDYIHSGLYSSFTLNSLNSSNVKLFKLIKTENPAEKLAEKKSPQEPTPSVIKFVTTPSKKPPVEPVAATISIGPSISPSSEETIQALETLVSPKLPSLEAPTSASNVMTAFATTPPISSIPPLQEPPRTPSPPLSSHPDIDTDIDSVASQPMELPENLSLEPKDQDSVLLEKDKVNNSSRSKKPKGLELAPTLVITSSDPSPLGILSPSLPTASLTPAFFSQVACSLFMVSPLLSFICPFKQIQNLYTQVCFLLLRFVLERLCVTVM
# Method in brief: as §1
# ETV2 = biological target: T10, ETV2 (Homo sapiens, UniProt O00321 1-342); conditions: protein: recombinant; tags: N-terminal GST; dsDNA, one strand shown
# T10 sequence: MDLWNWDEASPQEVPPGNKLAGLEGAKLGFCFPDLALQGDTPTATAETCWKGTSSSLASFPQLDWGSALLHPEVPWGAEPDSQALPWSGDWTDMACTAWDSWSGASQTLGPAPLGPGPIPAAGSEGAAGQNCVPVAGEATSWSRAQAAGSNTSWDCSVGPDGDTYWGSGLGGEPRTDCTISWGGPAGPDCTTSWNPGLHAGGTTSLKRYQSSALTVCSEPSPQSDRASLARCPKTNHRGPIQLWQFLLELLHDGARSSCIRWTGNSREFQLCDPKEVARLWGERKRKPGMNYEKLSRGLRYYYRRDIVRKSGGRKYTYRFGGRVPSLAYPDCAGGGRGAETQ
# Method in brief: as §1
# ELF3 = biological target: T11, ELF3 (Homo sapiens, UniProt P78545 1-371); conditions: protein: recombinant; tags: N-terminal GST; dsDNA, one strand shown
# T11 sequence: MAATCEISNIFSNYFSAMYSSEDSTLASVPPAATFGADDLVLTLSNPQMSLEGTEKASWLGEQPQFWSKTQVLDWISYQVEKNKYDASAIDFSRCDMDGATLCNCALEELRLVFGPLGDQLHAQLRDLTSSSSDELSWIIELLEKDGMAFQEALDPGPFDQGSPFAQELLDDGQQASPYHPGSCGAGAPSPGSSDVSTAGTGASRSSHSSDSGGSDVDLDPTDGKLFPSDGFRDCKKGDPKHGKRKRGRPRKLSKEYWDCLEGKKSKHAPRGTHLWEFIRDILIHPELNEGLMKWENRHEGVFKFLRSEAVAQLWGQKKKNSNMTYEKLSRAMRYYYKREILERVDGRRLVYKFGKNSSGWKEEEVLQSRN
# Method in brief: as §1
# CRX = CRX (Homo sapiens, UniProt O43186 1-299); conditions: protein: recombinant; tags: N-terminal GST; dsDNA, one strand shown
# Method in brief: as §1
# ETV1 = ETV1 (Homo sapiens, UniProt P50549 1-477); conditions: protein: recombinant; tags: N-terminal GST; dsDNA, one strand shown
# Method in brief: as §1
# Sequence of CRX (O43186 whole entry): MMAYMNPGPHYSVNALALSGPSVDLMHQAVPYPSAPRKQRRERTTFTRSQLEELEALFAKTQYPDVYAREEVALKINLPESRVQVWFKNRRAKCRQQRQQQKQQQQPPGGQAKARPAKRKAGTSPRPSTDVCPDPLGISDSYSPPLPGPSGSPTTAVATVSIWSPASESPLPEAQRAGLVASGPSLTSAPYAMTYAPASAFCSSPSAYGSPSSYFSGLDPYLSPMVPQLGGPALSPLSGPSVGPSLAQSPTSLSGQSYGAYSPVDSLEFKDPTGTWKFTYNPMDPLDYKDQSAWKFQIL
# Sequence of ETV1 (P50549 whole entry): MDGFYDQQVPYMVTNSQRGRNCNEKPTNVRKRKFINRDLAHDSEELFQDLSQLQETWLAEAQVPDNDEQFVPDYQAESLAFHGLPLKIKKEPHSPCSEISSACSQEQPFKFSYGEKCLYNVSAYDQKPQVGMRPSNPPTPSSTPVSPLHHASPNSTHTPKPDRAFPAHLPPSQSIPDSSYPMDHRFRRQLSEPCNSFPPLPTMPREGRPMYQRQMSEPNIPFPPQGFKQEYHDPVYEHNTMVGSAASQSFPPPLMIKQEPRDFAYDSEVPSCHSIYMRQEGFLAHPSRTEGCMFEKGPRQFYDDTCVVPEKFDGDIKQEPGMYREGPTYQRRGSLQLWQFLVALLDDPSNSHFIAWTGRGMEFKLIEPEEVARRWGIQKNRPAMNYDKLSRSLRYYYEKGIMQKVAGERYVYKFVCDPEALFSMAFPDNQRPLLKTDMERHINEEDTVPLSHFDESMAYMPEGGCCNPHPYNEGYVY
# Sequence of ETV5 (P41161 whole entry): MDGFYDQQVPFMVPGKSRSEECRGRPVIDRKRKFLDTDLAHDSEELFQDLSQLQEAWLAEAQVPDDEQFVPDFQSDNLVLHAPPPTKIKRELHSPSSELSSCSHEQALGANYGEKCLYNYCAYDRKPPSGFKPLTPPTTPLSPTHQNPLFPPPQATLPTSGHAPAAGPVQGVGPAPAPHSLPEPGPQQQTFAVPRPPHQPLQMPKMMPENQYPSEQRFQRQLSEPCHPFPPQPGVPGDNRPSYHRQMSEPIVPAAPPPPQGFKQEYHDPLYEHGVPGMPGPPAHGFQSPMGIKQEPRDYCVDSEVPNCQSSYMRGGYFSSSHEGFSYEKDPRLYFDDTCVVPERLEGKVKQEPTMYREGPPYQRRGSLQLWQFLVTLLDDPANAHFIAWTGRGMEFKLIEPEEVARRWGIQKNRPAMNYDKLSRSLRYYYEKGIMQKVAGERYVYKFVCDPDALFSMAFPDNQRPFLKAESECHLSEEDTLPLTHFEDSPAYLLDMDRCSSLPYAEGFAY
# Sequence of SPIB (Q01892 whole entry): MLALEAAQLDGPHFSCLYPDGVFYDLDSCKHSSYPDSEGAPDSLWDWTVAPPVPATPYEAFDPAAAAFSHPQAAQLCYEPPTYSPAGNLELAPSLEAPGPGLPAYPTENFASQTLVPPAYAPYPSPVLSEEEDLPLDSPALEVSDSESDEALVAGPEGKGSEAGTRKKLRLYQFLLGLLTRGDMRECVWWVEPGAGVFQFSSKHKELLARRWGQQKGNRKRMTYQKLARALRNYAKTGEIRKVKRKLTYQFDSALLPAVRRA
# Sequence of ELF4 (Q99607 whole entry): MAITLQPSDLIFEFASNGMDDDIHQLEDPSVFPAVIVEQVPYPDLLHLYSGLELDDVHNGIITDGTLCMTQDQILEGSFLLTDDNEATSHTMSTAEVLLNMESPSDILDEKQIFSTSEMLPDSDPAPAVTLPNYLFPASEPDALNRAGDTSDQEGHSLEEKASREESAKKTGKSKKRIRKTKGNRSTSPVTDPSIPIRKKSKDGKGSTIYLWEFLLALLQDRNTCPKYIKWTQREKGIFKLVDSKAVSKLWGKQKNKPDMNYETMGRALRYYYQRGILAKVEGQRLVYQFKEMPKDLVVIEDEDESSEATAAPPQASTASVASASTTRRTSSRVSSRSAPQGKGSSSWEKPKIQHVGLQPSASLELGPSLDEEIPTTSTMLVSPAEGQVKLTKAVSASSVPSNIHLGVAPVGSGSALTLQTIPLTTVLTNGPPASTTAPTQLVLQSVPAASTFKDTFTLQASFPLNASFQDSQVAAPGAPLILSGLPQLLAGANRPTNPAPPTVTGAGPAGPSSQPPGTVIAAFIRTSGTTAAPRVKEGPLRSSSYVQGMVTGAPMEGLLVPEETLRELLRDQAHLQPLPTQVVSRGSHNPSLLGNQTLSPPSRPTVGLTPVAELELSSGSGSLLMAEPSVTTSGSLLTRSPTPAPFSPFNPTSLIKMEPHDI
# Sequence of HSF1 (Q00613 whole entry): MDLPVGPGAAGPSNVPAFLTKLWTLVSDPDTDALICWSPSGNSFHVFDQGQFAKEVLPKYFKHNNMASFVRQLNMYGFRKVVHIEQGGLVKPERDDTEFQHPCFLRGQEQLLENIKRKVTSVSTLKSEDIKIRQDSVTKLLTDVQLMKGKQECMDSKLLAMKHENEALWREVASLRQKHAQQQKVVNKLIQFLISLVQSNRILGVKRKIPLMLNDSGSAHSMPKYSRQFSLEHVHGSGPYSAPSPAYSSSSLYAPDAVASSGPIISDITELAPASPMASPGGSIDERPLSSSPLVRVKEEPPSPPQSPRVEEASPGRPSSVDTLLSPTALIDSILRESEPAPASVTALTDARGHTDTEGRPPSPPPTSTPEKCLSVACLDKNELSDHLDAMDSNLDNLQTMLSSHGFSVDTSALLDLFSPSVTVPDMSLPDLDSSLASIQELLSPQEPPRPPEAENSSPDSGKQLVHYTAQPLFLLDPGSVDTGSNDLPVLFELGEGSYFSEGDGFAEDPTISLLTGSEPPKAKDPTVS
# Sequence of ELF1 (P32519 whole entry): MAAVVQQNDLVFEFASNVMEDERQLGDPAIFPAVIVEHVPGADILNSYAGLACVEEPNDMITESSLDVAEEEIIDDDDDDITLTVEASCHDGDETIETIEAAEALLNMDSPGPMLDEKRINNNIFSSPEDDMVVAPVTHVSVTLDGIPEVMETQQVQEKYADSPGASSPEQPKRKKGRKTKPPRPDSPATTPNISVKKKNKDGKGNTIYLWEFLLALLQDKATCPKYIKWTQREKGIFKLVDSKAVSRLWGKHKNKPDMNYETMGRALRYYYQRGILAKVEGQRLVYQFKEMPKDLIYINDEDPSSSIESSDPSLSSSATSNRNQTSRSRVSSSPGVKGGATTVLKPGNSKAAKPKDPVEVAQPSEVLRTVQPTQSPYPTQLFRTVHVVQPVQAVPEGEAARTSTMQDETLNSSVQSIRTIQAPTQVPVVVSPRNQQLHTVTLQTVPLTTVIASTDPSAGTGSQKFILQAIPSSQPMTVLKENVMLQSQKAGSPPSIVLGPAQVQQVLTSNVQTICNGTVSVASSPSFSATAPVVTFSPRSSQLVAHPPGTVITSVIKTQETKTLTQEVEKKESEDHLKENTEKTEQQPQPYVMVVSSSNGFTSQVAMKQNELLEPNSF
sequence,measurement,setting,value
TTGCTC,binding signal,FLI1,"1.35 fold enrichment (6-mer frequency, TF over GST control)"
same,binding signal,ELK1,"1.4 fold enrichment (6-mer frequency, TF over GST control)"
same,binding signal,GABPA,"1.37 fold enrichment (6-mer frequency, TF over GST control)"
same,binding signal,ERG,"1.26 fold enrichment (6-mer frequency, TF over GST control)"
same,binding signal,ELF1,"1.28 fold enrichment (6-mer frequency, TF over GST control)"
same,binding signal,EHF,"1.3 fold enrichment (6-mer frequency, TF over GST control)"
same,binding signal,SPI1,"1.3 fold enrichment (6-mer frequency, TF over GST control)"
same,binding signal,SPIB,"1.25 fold enrichment (6-mer frequency, TF over GST control)"
same,binding signal,ELK3,"1.01 fold enrichment (6-mer frequency, TF over GST control)"
same,binding signal,FEV,"1.25 fold enrichment (6-mer frequency, TF over GST control)"
same,binding signal,ETV5,"1.41 fold enrichment (6-mer frequency, TF over GST control)"
same,binding signal,HSF1,"1.3 fold enrichment (6-mer frequency, TF over GST control)"
same,binding signal,SPIC,"1.34 fold enrichment (6-mer frequency, TF over GST control)"
same,binding signal,ELF4,"1.24 fold enrichment (6-mer frequency, TF over GST control)"
same,binding signal,ELK4,"1.16 fold enrichment (6-mer frequency, TF over GST control)"
same,binding signal,ETV2,"1.4 fold enrichment (6-mer frequency, TF over GST control)"
same,binding signal,ELF3,"1.29 fold enrichment (6-mer frequency, TF over GST control)"
same,binding signal,CRX,"1.17 fold enrichment (6-mer frequency, TF over GST control)"
same,binding signal,ETV1,"1.21 fold enrichment (6-mer frequency, TF over GST control)"

# Source: publication PMC7862700, “An all-to-all approach to the identification of sequence-specific readers for epigenetic DNA modifications on cytosine”
